Compounds with a hit are over-represented: about 1.4% of the library has one in this group of screens.
GRP78 ERSR act = qHTS for Inducers of the Endoplasmic Reticulum Stress Response (ERSR) in Human Glioma: qHTS. U87-MG GRP78 promoter luciferase reporter, 16 h. Potency, µM, for the others: at the top dose activation, actives largely listed as activators. 420,000 tested, 0.02% active; also: potency is read from the fitted curve at half-maximal effect; series mostly up to about 76 µM; % of control where 0% means no effect; nearly all actives have a fitted effect of over 35% in size
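Stably transfected U87-MG glioma cells carrying a GRP78-based luciferase sensor; 16 h compound incubation. Luminescence end-point read 10 min after Bright-Glo addition at room temperature.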
hERG WT inh = qHTS for Inhibitors of KCHN2 3.1: Wildtype qHTS; 340,000 tested, 0.37% active; U2OS, BacMam KCNH2, thallium flux FluxOr; hits give low values; AID 720551, 2013; Voltage-gated inwardly rectifying potassium channel KCNH2 (Homo sapiens), Q12809; activity change, % at 1.84 µM;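 active = maximum activity change below -70%; inconclusive = maximum activity change between -70% and -50%; inactive = maximum activity change above -50%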; also: % is scaled to controls: 0 for no effect and ±100 for the full control effect
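U2OS cells transduced with wild-type KCNH2 virus are loaded with FluxOr dye for 45 min, and thallium flux is measured in kinetic reads before and after stimulation buffer. Rate constants are normalized to DMSO controls.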
PTHR1 agonist = qHTS for PTHR1 Agonists: Primary Screen | Potency, µM (doses to about 115 µM), for the others: at the highest dose activation, usual class: activators | 410,000 tested, 0.075% active | HEK293 GP2 PTHR1 cells, GloSensor cAMP luminescence, 1 h | Parathyroid hormone/parathyroid hormone-related peptide receptor (Homo sapiens), Q03431 | AID 743266, 2014; also: potency is read from the fitted curve at half-maximal effect; nearly all actives have a fitted effect of over 55% in size
Target sequence (Q03431 whole entry, looked up): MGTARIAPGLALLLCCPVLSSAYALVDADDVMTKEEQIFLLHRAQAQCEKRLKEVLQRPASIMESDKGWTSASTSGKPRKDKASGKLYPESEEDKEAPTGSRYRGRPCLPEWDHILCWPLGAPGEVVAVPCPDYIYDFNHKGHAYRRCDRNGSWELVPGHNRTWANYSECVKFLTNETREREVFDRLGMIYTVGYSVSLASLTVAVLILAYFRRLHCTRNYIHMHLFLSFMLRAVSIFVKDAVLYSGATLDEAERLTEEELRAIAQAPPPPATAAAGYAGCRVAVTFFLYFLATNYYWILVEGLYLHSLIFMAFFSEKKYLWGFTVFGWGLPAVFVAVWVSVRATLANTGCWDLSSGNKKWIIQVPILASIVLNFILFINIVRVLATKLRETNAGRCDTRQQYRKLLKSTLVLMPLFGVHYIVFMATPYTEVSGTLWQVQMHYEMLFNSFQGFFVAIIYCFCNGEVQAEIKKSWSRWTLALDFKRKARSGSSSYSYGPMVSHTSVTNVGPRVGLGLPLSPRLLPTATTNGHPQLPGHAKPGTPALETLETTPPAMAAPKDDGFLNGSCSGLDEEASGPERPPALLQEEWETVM
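HEK-293-derived GP2 cells expressing PTHR1 and a GloSensor cAMP reporter, 3,000/well, plated overnight, given luciferin plus IBMX (each 0.5 mM as added) for 1 h at 37 °C, then compound for 1 h at 37 °C. Luminescence was read after 15 min at room temperature.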
RXFP1 agonist = qHTS Assay for Agonists of the Relaxin Receptor RXFP1. Relaxin receptor 1 (Homo sapiens), Q9HBX9. HEK293T-RXFP1 cAMP TR-FRET, 30 min; response scale: percent of porcine relaxin response, buffer zero. Potency, µM (doses to about 57.5 µM), without a hit: top-dose activation, usual class: activators. 370,000 tested, 0.3% active; also: potency is read from the fitted curve at half-maximal effect; % is scaled to controls: 0 for no effect and ±100 for the full control effect; nearly all actives have a fitted effect of over 60% in size
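HEK293T cells stably expressing RXFP1 were pretreated with the PDE4 inhibitor Ro 20174, exposed to compounds for 30 min at 37C, lysed, and cAMP was read by TR-FRET. Data normalized to buffer (basal) and 29 nM porcine relaxin (100%).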
RXFP1 antagonist = qHTS Assay for Antagonists of the Relaxin Receptor RXFP1; HEK293-RXFP1, relaxin-stimulated cAMP HTRF, 30 min; hits give low values; 350,000 tested, 0.59% active; activity change, negative = inhibition, % at 57.5 µM; Relaxin receptor 1 (Homo sapiens), Q9HBX9;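 active = activity change of -60% or lower, but not beyond a set lower limit; inconclusive = change between -60% and -40%, or beyond the set limit; inactive = change above -40%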; also: % is scaled to controls: 0 for no effect and ±100 for the full control effect
KCNH2 3.1 block = qHTS for Inhibitors of KCHN2 3.1: Mutant qHTS | AID 720553, 2013 | U2OS KCNH2 3.1, thallium flux FluxOr; hits give low values | 340,000 tested, 0.95% active | activity change, % (tested at about 1.8 µM) | Potassium voltage-gated channel subfamily H member 2, brain isoform KCNH2 3.1 (human);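 active = maximum activity change below -70%; inconclusive = maximum activity change from -70% to -50%; inactive = maximum activity change above -50%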;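 also: thallium influx rate constant from kinetic fluorescence after stimulation buffer; % is scaled to controls: 0 for no effect and ±100 for the full control effect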
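Thallium flux via FluxOr fluorescence (Red40 quencher, 45 min loading) in U2OS cells virally expressing the KCNH2 3.1 isoform (1.77 x 10^8 /mL virus, overnight at 37 C). Rate constants from 2-min kinetic reads post-stimulation, normalised to positive and negative controls.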
Active calls of the source: *; i = inactive; ? = inconclusive; . = not tested or not shown; [ ] = another dose, or the depositor's remark. Unless noted, calls follow the shape of the dose curve; as a rule, active = well fitted curve in the direction sought with a large enough effect; inconclusive = small, poorly fitted or top-dose-only effect, or another doubt; inactive = no such curve, though single readings can be large; an effect the other way counts as inactive or inconclusive.

SMILES | GRP78 ERSR act | hERG WT inh | PTHR1 agonist | RXFP1 agonist | RXFP1 antagonist | KCNH2 3.1 block
CCOc1ccc(C(=O)Nc2ccccc2N2CCN(C(=O)c3ccccc3)CC2)cc1[N+](=O)[O-] | -2.1% | -92.2* | -20.6% | -0.4% | 2.3 | -103.6*
COc1cccc(-c2nnc(NC(=O)C3CCCCC3)o2)c1 | 0.7% | -20.4 | i | 3.1% | . | -84.2*
CC(=O)c1cccc(NC(=O)Nc2ccc3c(c2)N(C)C(=O)CS3)c1 | -1.2% | 2.7 | -40.8%[57.5 µM] | 0.9% | -72.4* | -2.4
CCC(=NCCc1ccccc1)C1=C(O)CCC1=O | -2.0% | 16.3 | i | -0.2% | -8.1 | .
Cc1ccc2cccc(OCc3cccc([N+](=O)[O-])c3)c2n1 | 0.8% | -0.4 | -22.2% | 0.0% | -10.6 | 3.0
COC(=O)c1sc(NC(=S)NC(=O)c2cccc(C)c2)nc1C | -1.8% | -38.3 | i | 0.6% | 0.3 | 14.7
Cc1ccc(C(=O)/C=C/C(=O)c2ccc(C)cc2)cc1 | 2.6% | 2.9 | -34.3% | -1.6% | -66.5* | 14.5
C[C@@H]1CN([C@H](C)CO)C(=O)c2cc(NC(=O)Nc3ccc(C(F)(F)F)cc3)ccc2O[C@H]1CN(C)S(=O)(=O)c1ccc(Cl)cc1 | 0.1% | -6.3 | -16.6% | . | . | 6.0
CCCOc1ccc(Cc2nn3c(=O)/c(=C/c4ccco4)sc3nc2=O)cc1 | -3.8% | 3.7 | -23.0% | 2.8% | 2.4 | 4.7
CN(/N=C/c1ccc(-c2ccc([N+](=O)[O-])cc2)o1)c1ccccc1 | -0.5% | -37.6 | -3.4% | 8.8% | -8.3 | -71.6*
O=C(Cc1ncc(C(F)(F)F)cc1Cl)N1CCN(c2cccc(Cl)c2)CC1 | -1.7% | 0.5 | i | 0.0% | 5.3 | 8.4
C[N+](C)(C)CCC(=O)N1C/C(=C/c2ccccc2)C(=O)/C(=C\c2ccccc2)C1 | -14.0% | -4.8 | i | . | -13.0 | .
COc1cc(/C=N/NC(=O)c2cccnc2)ccc1OCC(=O)Nc1ccccc1Cl | 6.2% | 0.4 | -23.9% | -0.2% | 4.3 | -97.3*
CC(C)C[C@H]1CN=C(Nc2ccccc2)N1CCC1CCCCC1 | 1.5% | 3.9 | -11.6% | -0.2% | . | ?
Cc1cccc(C)c1OCc1cc(C(=O)NC2CCC(O)CC2)no1 (stereo unspecified) | -2.3% | -4.5 | -5.7% | 0.3% | -3.0 | 21.4
CCOc1cc(S(=O)(=O)Nc2cc(C)cc(C)c2)ccc1Cl | 1.3% | 3.2 | -23.9% | 1.2% | -9.1 | 9.2
O=C(CN1CCCCC1)N/N=C/c1ccccc1OCc1ccccc1 | -0.7% | 1.8 | i | 1.3% | -8.1 | -80.9*
O=C(Nc1nc(=O)c2ccccc2s1)c1ccc(Cl)cc1 | 6.8% | -25.2 | -8.1% | 31.6µM* | 9.7 | 14.0
CCc1cc2ccc(C)cc2nc1SCC(=O)Nc1cc(OC)c(OC)cc1C(=O)O | 2.1% | -2.7 | i | 2.2% | . | -5.5
CCc1ccc2[nH]c(=O)c(CN(Cc3nnnn3C3CCCC3)C3CCCCC3)cc2c1 | 4.4% | -9.7 | i | 3.9% | 2.3 | -189.3*
CC(C)C(=O)Nc1nnc(SCC(=O)NCC2CCCO2)s1 (stereo unspecified) | -3.9% | -5.9 | i | -1.6% | 3.3 | -84.9*
Cc1cccc(N(C)C(=S)Oc2ccc3c(c2)CCC3)c1 | 0.3% | . | . | . | -62.8* | .
CC1CCN(S(=O)(=O)c2ccc(NC(=O)CNC3CCCCC3)cc2)CC1 | -4.8% | 1.5 | i | -2.9% | -104.2* | -4.0
CN1CCN(NC(=S)NC(C)(C)CC(C)(C)C)CC1 | -4.6% | -2.1 | i | 0.9% | 1.9 | -7.7
COc1ccc(C2N(C(=O)N(C)C)CCN2S(=O)(=O)c2ccc(OC)cc2)cc1 (stereo unspecified) | 1.7% | -21.3 | i | 1.1% | 5.5 | -9.8
SMILES | GRP78 ERSR act | hERG WT inh | PTHR1 agonist | RXFP1 agonist | RXFP1 antagonist | KCNH2 3.1 block
Cc1ccc(NC(=O)C2CCN(S(=O)(=O)c3ccc(F)cc3)CC2)cc1 | -0.9% | -3.1 | -35.1% | -1.6% | 4.3 | 0.8
c1ccc(CCN(Cc2ccccc2)C2CCN(C3CCCC3)CC2)cc1 | -1.1% | 12.5 | i | 2.3% | -7.8 | -87.7*
COc1ccc(NC(=O)c2ccc(NC(=O)CCS(=O)(=O)c3cccs3)cc2)cc1 | -4.4% | -0.5 | -12.2% | 0.4% | -96.7* | -0.1
OCCC1CN(Cc2ccc(F)cc2)CCN1CCc1ccccc1 (stereo unspecified) | -2.2% | 50.2 | -14.4% | 1.1% | -4.6 | -79.3*
CC(=O)C1=C(c2ccc(Cl)c(Cl)c2)N(C(C)=O)n2c(nnc2-c2ccccc2)S1 | -3.0% | . | i | 1.5% | -3.6 | .
COc1ccc(OCC(=O)N2CCCC(Nc3ccc(C)c(C)c3)C2)cc1 (stereo unspecified) | -2.3% | -9.2 | -21.4% | . | 2.3 | -87.5*
CCCn1nc(NC(=O)c2cccs2)c2cc3cccc(C)c3nc21 | -6.7% | 1.9 | -20.4% | 2.3% | -27.7 | 1.2
O=C(Nc1ccccc1)Nc1cc(OCC(F)(F)F)cc(OCC(F)(F)F)c1 | ? | -0.6 | -36.6% | -0.2% | -72.2* | -17.8
Clc1ccc2nnc(Cl)n2n1 | -4.4% | -219.6* | -19.6% | 12.6% | 9.5 | -183.3*
CCOc1ccc(CN2CCN(Cc3cccc4c3OCO4)CC2CCO)cc1 (stereo unspecified) | -1.4% | -1.1 | i | -2.4% | -5.0 | -23.4
Cc1c(NC(=O)C(C)OC(=O)COc2cccc3c2OC(C)(C)C3)c(=O)n(-c2ccccc2)n1C (stereo unspecified) | -5.8% | 9.7 | 5.2%[57.5 µM] | -0.2% | -6.2 | 20.2
CN(C(=O)c1ccc(NC(=O)Cc2ccc(NC(=O)C3CCN(C(=O)C4CCCC4)CC3)cc2)cc1)C1CC1 | 3.2% | -16.8 | -35.2% | 0.1% | . | -1.9
O=C(Nc1ccc(N2CCN(C(=O)c3ccccc3)CC2)cc1)c1ccc(Br)o1 | -10.1% | 1.2 | -6.9%[57.5 µM] | -0.6% | -21.4 | -11.4
COC(=O)c1ccc(Cn2cc(/C=C\[N+](=O)[O-])c3ccccc32)o1 | -12.3% | 5.6 | -20.7% | -2.5% | -94.8* | -7.1
COc1ccc(CN2CCC(Cc3ccccc3)CC2)cc1OC | -3.5% | 26.4 | i | 2.1% | -1.0 | 0.5
CCN(C[C@H]1N[C@@](CC)(C(=O)OC)[C@H]2C(=O)N(Cc3ccccc3)C(=O)[C@@H]12)S(=O)(=O)c1ccc(-c2ccccc2)cc1 | 0.5% | -4.3 | -26.9% | . | . | -5.1
CC(CCN1C(Nc2ccccc2)=NC[C@@H]1Cc1ccccc1)c1ccccc1 (stereo partly specified) | -6.2% | -1.6 | i | 1.7% | . | -82.1*
COc1cc(C(CC(=O)NCc2ccccc2)N2Cc3ccccc3C2=O)cc(OC)c1OC (stereo unspecified) | -3.7% | . | -8.7% | 8.2% | . | .
CCCn1nc(C(=O)Nc2ccc(-n3cnnn3)cc2)c2ccccc2c1=O | -1.2% | 5.5 | i | 0.5% | 3.8 | -7.1
